Compound activity from PubChem.
KCNQ2 block: KCNQ2 (rat) channel inhibition | O88943 | CHO-K1 KCNQ2, FluxOR thallium flux, 20 min; stronger effect = lower value | B-score at 10 µM | 310,000 tested, 1.1% active;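 active means fluorescence ratio B-score at most minus 3 library SDs, with starting brightness B-score within 2 library SDs, cut at about -5.5 in these data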
KCNQ2 enhance: enhances the rat KCNQ2 potassium channel; 310,000 tested, 0.54% active; O88943; B-score at 10 µM; CHO-K1 KCNQ2, FluxOR thallium flux fluorescence; stronger effect = higher value;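 active means fluorescence ratio B-score at least 3 SD of library B-scores, with initial fluorescence B-score within 3 of them, cut at about 5.3 in these data; same plate scores as AID 2156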;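 further: B-score of peak minus minimum over baseline fluorescence ratio after K+ and Tl+ stimulus; positive B-score means potentiation of KCNQ2 with more thallium influx and brighter signal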
* = called active by the depositor; i = inactive; . = no result shown. A selection: hits, their analogues and other compounds. The true share with any hit is near 1.6%.

SMILES	KCNQ2 block	KCNQ2 enhance
COc1ccccc1CNC(=O)C1CCN(S(=O)(=O)c2ccc3nc4c(c(C(=O)O)c3c2)CCCC4)CC1	i	.
CC(C)(C)C(=O)COC(=O)CNC(=O)c1ccc(Oc2ccccc2)cc1	i	.
COc1ccc(OC)c(NC(=O)Nc2cc(C(=O)O)ccc2C)c1	i	0.53
CCc1noc(C)c1C(=O)Nc1cc(S(=O)(=O)N2CCOCC2)ccc1OC(C)C	i	.
COc1ccccc1N1CCN(C(=O)c2cc(=O)c3ccc(C)cc3o2)CC1	i	0.17
CC(C)OC(=O)/C(=C\c1cccc2ccccc12)NC(=O)c1ccccc1	i	.
Cc1ccc(-c2cc(C(=O)Nc3nccs3)c3ccccc3n2)o1	-5.7*	-5.7
COc1ccc(-c2cc(C(F)(F)F)nc(N3CCN(Cc4ccccc4)CC3)n2)cc1OC	-5.6*	-5.6
COc1ccccc1/C=C/CN1CCC(Oc2cc(C(=O)NC3CC3)ccc2OC)CC1	i	0.8
COC(=O)c1c(NC(=O)CCc2ccc(C)o2)sc(C)c1C	-5.9*	-5.9
CC(=O)N1c2ccc(S(=O)(=O)N3CCC(C(=O)Nc4cccc(Cl)c4)CC3)cc2CC1C (stereo not drawn)	i	0.6
CCN1CCN(c2ccc(S(=O)(=O)N3CCCCC3)cc2NC(=O)c2cccc(C(F)(F)F)c2)CC1	i	.
O=C(Cn1c(=O)c2cccn2c2cccnc21)N1CCN(c2ccc(Cl)cc2)CC1	-7.6*	-7.6
COC(=O)CN(c1nc(C)cc(OC)n1)S(=O)(=O)c1ccc(C)cc1	i	2.2
CC(=O)c1ccc(NC(=S)N2CCCC(CO)C2)cc1 (stereo not drawn)	i	13*
CC1=NN(C(=O)c2csc(C)c2)C(O)(C(F)(F)F)C1 (stereo not drawn)	i	2.9
C=CCn1c(NCc2ccc(OC)cc2)nc2ccccc21	i	.
Cc1ccc(NC(=O)N(Cc2ccco2)Cc2cc3cc(C)cc(C)c3nc2Cl)cc1	-6.8*	-6.8
O=C(CCN=C1NS(=O)(=O)c2ccccc21)OCc1nnc(-c2ccccc2)o1	i	1.1
CCOC(=O)c1ccc(NC(=O)C2CC3CCC2C3)cc1 (stereo not drawn)	i	1.3
CC(C)(C)C(=O)Nc1cccc2[nH]ncc12	i	.
CCCn1c(=O)c(C(=O)NCCc2ccccc2)c(O)c2ccccc21	i	.
O=C(Cn1c(=O)cnc2ccccc21)N1CCN(S(=O)(=O)c2ccccc2Br)CC1	i	.
CN(C(=O)CC(NC(=O)c1ccccc1Cl)c1ccccc1)c1ccccc1 (stereo not drawn)	-5.7*	-5.7
Nc1ccccc1SCc1ccccc1Cl	i	.
SMILES	KCNQ2 block	KCNQ2 enhance
Cc1ccc(NC(=O)CSc2nnc(CSc3nc(C)cc(C)n3)n2Cc2ccco2)c(C)c1	-6.7*	-6.7
COc1ccccc1C(=O)NC(=O)CSc1nnc(C)s1	i	.
COc1cc(OC)cc(C(=O)Nc2nc(CC(=O)NCc3ccccc3OC)cs2)c1	-6.6*	-6.6
O=C(Nc1ccccc1)N1CCc2ccccc21	i	.
Cc1ccc(-c2cc(C(=O)N3CCN(c4ccc(F)cc4)CC3)c3ccccc3n2)o1	-6*	-6
CN1CCN(CCNC(=O)Nc2ccc(Cl)cc2)CC1	i	.
COC(=O)c1c(C)[nH]c(C)c1C(=O)c1ccccc1Cc1ccccc1	i	.
CC(C)(C)c1ccc(OCC(O)CSc2ncn[nH]2)cc1 (stereo not drawn)	i	.
CCC(C)NC(=O)COC(=O)c1oc2ccccc2c1CSc1ccc(Cl)cc1 (stereo not drawn)	-6.1*	-6.1
S=C(NCc1ccco1)N1CCN(c2ccccc2Cl)CC1	-5.8*	-5.8
COc1ccccc1CNC(=O)COc1ccccc1C	i	.
Oc1c(Cl)cc(Cl)cc1/C=N/c1nc(-c2ccc(Cl)cc2)cs1	i	2.2
COc1cc(CN2CCNC(=O)C2CC(=O)NC2CCCC2)cc(OC)c1 (stereo not drawn)	i	0.13
C=CCNC(=O)/C(C#N)=C/c1ccc(C(=O)O)cc1	i	0.4
Cc1cccc(-c2ncc(CN3CCN(CCC(C)C)C(CCO)C3)cn2)c1 (stereo not drawn)	i	.
Cc1ccc(NC(=S)N(CCN(C)C)Cc2cc3cc(C)cc(C)c3[nH]c2=O)cc1	i	0.07
CCOC(=O)C1=NN(C(=O)c2cccc(Br)c2)C(O)(C(C)(C)C)C1 (stereo not drawn)	i	22*
CC(=O)Nc1cccc(C(=O)OC(C)C(=O)NCc2ccc3c(c2)OCO3)c1 (stereo not drawn)	i	0.22
Cc1ccc(-c2cc(C(=O)N3CCCC(C(F)(F)F)C3)c3ccccc3n2)o1 (stereo not drawn)	i	.
